KLK7 zymogen act: proKLK7 zymogen activators, primary screen, biochemical, fluorescence intensity. purified proKLK7, EDANS-DABCYL substrate fluorescence; 100% is mature enzyme control, 0% vehicle. 370,000 compounds, 0.9% hits. Kallikrein-7 (Homo sapiens), P49862. activation, % at 7 µM;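 active = activation above the mean of all tested compounds plus 3 SD, computed per campaign excluding outliers beyond control limits, cut at about 13% in these data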
ADAM10 inh: human ADAM10 inhibitors, primary screen, biochemical, QFRET, HTS; inhibition, % at 7 µM; 370,000 compounds, 0.62% hits; AID 720582, 2013; recombinant ADAM10, EDANS/DABCYL FRET peptide cleavage, 3 h; Disintegrin and metalloproteinase domain-containing protein 10 (Homo sapiens), O14672;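 active = inhibition above a per-campaign cutoff equal to the mean of compounds falling between control-based bounds plus 3 SD, cut at about 20% in these data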
PLC-gamma1 inh: PLC-gamma1 enzyme inhibitors, primary screen, biochemical, fluorescence, purified enzyme; inhibition, % at 12.2 µM; AID 720700, 2013; 1-phosphatidylinositol 4,5-bisphosphate phosphodiesterase gamma-1 (Homo sapiens), P19174; 370,000 compounds, 0.84% hits; fluorogenic substrate; in the data active = inhibition above about 9.5%
ADAM17 inh: ADAM17 inhibitors, primary screen, biochemical, QFRET; Disintegrin and metalloproteinase domain-containing protein 17 (Homo sapiens), P78536; recombinant ADAM17, EDANS/DABCYL FRET peptide cleavage; inhibition, % at 6.95 µM; 370,000 compounds, 0.83% hits;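 active = inhibition above the mean of compounds lying between control limits plus 3 SD, set per campaign, cut at about 8.5% in these data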
PLC-beta3 inh: human PLC-beta3 inhibitors, primary screen, biochemical, fluorescence; AID 720704, 2013; Purified PLC-beta3, fluorogenic substrate; inhibition, % at 12.2 µM; 370,000 compounds, 0.18% hits; 1-phosphatidylinositol 4,5-bisphosphate phosphodiesterase beta-3 (Homo sapiens), Q01970; in the data active = inhibition above about 11%
KLK7 act conf: proKLK7 zymogen activators, confirmation, biochemical, fluorescence intensity, triplicate. shares compounds with KLK7 zymogen act. activation, % at 7 µM. 3,200 compounds, 68% hits. purified proKLK7, EDANS-DABCYL substrate fluorescence; scaled: vehicle 0, mature enzyme 100. AID 686949, 2013;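 active = activation, as change over the incubation, above the mean of all tested compounds plus 3 SD, cut at about 13% in these data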
EDANS interfere: EDANS-DABCYL substrate optical interference, artefact control for kallikrein-7 zymogen activator project, biochemical, fluorescence intensity, high throughput. shares compounds with KLK7 zymogen act. no enzyme, 4 h; solvent 0%, active enzyme control 100%. activation, % at 7 µM. 3,200 compounds, 80% hits;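 active = activation above the all-compound mean plus 3 SD, ignoring values outside control-based bounds, cut at about 4.8% in these data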;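 also: value is the 4 h activation minus the activation read at time zero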
Large screens that a line does not name were inactive (follow-up assays come after a bar, where shown). Shown are actives, neighbours in structure and some others; about 2.9% of the full set was active somewhere.

CCOC(=O)c1c(N)n(Cc2ccco2)c2nc3ccccc3nc12	KLK7 zymogen act 47 | KLK7 act conf 60 | EDANS interfere 78
Cc1ccc(OCC(=O)N2CCN(CC3CC4C=CC3C4)CC2)cc1 (stereo not given)	none
COCCOC(=O)c1c(N)n(Cc2ccccc2)c2nc3ccccc3nc12	KLK7 zymogen act 32 | KLK7 act conf inactive | EDANS interfere inactive
O=[N+]([O-])c1cc(S(=O)(=O)c2ccc(O)c([N+](=O)[O-])c2)ccc1O	PLC-gamma1 inh 35
CCn1nc(/C=C/c2ccccc2)nc2c(=O)n(C)c(=O)nc1-2	PLC-gamma1 inh 43
Cc1sc2ncn(CC(=O)N3CCC4(CC3)OCCO4)c(=O)c2c1C	none
CC1=NCCc2c1[nH]c1cc(O)ccc21	KLK7 zymogen act 80 | KLK7 act conf 68 | EDANS interfere 71
CCCCn1c(N)c(C(=O)OCCOC)c2nc3ccccc3nc21	none
O=P(NS(=O)(=O)c1ccc(Br)cc1)(Oc1ccccc1)Oc1ccccc1	none
Nc1c(C(=O)NCc2ccco2)c2nc3ccccc3nc2n1CCN1CCOCC1	KLK7 zymogen act 34 | KLK7 act conf inactive | EDANS interfere inactive
CN(C)[C@@H]1C(=O)C(C(N)=O)=C(O)[C@@]2(O)C(=O)C3=C(O)c4c(O)cccc4[C@@](C)(O)C3C[C@@H]12 (stereo not given in full)	none
C#CC1(O)CCC2C3CCC4=CC(=O)CCC4=C3C=CC21C (stereo not given)	KLK7 zymogen act 14 | KLK7 act conf inactive | EDANS interfere 11
Cc1cccc2nc(-c3ccccc3)c(-c3ccc(CN4CCC(n5c(=O)[nH]c6cc(Cl)ccc65)CC4)cc3)nc12	none
CN(C)[C@@H]1C(=O)C(C(N)=O)=C(O)[C@@]2(O)C(=O)C3=C(O)c4c(O)ccc(Cl)c4[C@@](C)(O)[C@H]3C[C@@H]12	KLK7 zymogen act 13 | KLK7 act conf 37 | EDANS interfere 35
COc1cc(OC)c([C@H]2C=C(C)[C@H]3C[C@@H]2C3(C)C)c(OC)c1	none
Cc1ccccc1NC(=NCCCN1CC1)Nc1ccccc1C	none
CCOC(=O)C(O)(c1ccc(NC(=O)Oc2ccccc2)cc1)C(F)(F)F (stereo not given)	none
CC(C)OC(=O)c1c(N)n(CC2CCCO2)c2nc3ccccc3nc12 (stereo not given)	KLK7 zymogen act 48 | KLK7 act conf 73 | EDANS interfere 72
O=C(O)c1cccc2c1NC(C(=O)O)C1CC(Sc3ccccc3[N+](=O)[O-])C(Cl)C21 (stereo not given)	PLC-gamma1 inh 19
COc1ccc(-c2ccc3c(c2)CNCc2cnnn2-3)cc1	none
COc1ccc(S(=O)(=O)N2Cc3cnnn3-c3ccccc3C2C#N)cc1 (stereo not given)	none
COc1ccc2c3c([nH]c2c1)C(C)=NCC3	KLK7 zymogen act 54 | KLK7 act conf 58 | EDANS interfere 72
COc1ccc(-c2cc(=NCCC(=O)O)c3cc(C)ccc3o2)cc1	KLK7 zymogen act 85 | KLK7 act conf 69 | EDANS interfere 73
CN(C)c1ccc(/C=C2/C(=N\O)C3CCN2CC3)cc1	KLK7 zymogen act 56 | KLK7 act conf 130 | EDANS interfere 153
O=c1c2ccccc2nc(-c2ccoc2)n1-c1ccccc1Cl	none
COC(=O)C1=C(c2ccc(OCc3ccccc3)c(F)c2)C[C@@H]2CC[C@H]1N2C	PLC-gamma1 inh 13
O=C(NCCN1CCC2(CC1)C(=O)NCN2c1ccccc1)C(c1ccccc1)c1ccccc1	none
